Source: PubChem (National Center for Advancing Translational Sciences (NCATS))
Rows were chosen to be rich in hits. Some 3.4% of all compounds tested hit in one or more screens of this group.
IMPase Li inh – membrane-permeable IMPase blocker, potentiated with lithium; CHO-M1 cells, IP1 TR-FRET (IP-One), carbachol + lithium; hit rate 0.35% among 210,000; AID 1457; Potency, µM (doses to about 59.4 µM), inactives show at the highest dose activity, negative = IMPase inhibition, hits mostly inhibitors;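 note: IP1 builds up when IMPase is blocked and the TR-FRET signal falls; potency is the fitted concentration of half-maximal effect; plate controls were basal vehicle for no effect and high inhibitor control for full effect; nearly all actives have a fitted effect of over 50% in size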
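Lithium-sensitised IP1 accumulation assay; M1-expressing CHO cells treated 30 min at 37C with compound. Competitive antibody detection by time-resolved FRET followed a 10 min room-temperature lysis step.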
PNC inhibitor – inhibitors of perinucleolar compartment assembly | PC3M PTB-GFP, PNC prevalence imaging, 16 h; hits give low values | activity change (PNC), negative = inhibition, % at 10 µM | hit rate 3.1% among 140,000 | AID 2417;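 active = readout at or below -70, meaning at least 70% loss of cells showing the perinucleolar compartment, a nuclear body marking cancer cells; inconclusive = readout between -30 and a set limit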;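 note: plate controls were DMSO wells for no effect and camptothecin positive control wells for full effect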
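Compounds are pinned in duplicate onto adhered PC3M cells stably expressing GFP-tagged PTB and incubated 16 h at 37 C. Cells are then fixed, nuclei stained with Hoechst, and PNC-positive cells counted.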
HTT ATP protect – Huntington cell model cytoprotection by ATP luminescence; PC12 HTT-Q103 induced, cytoprotection, ATP luminescence, 40 h; Potency, µM (series often up to 56.4 µM), for the others: cytoprotection (ATP increase), usual class: activators; hit rate 0.14% among 230,000; AID 1471; note: potency is the fitted concentration of half-maximal effect; % of control where 0% means no effect; nearly all actives have a fitted effect of over 45% in size
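PC12 cells stably carrying ecdysone-inducible Htt exon 1 (Q103)–GFP were induced with 100 nM tebufenozide (final) alongside library compounds in a dose series. Cytoprotection was scored as retained ATP by ATPlite luminescence.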
NPSR antag – antagonists of human neuropeptide S receptor cAMP signaling. Q6W5P4. CHO-NPSR cells, cAMP TR-FRET, antagonist mode. hit rate 1% among 220,000. Potency, µM (titrated, usually from 38.3 µM), without a hit: at the top dose activity change, negative = inhibition, usual class: inhibitors; note: potency is the fitted concentration of half-maximal effect; % is set by controls: 0 for no effect and ±100 for the full control effect; nearly all actives have a fitted effect of over 50% in size
Target sequence (Q6W5P4 whole entry, looked up): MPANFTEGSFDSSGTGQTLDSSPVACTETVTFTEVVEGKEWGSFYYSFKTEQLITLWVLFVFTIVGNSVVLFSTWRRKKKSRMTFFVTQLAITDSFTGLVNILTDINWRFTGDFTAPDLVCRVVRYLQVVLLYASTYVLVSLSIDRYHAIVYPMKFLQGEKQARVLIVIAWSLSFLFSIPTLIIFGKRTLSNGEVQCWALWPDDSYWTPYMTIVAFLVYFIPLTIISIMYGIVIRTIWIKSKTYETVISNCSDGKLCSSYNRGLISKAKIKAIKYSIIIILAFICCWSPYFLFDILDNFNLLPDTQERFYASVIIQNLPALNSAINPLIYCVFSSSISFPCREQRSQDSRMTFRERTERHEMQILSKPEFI
HttQ103 aggreg – inhibitors of mutant huntingtin aggregate formation in PC12 cells. PC12 HttQ103-GFP aggregates, Acumen cytometry, 40 h. Potency, µM (top dose mostly 46.1 µM), inactives show top-dose activity change, negative = inhibition, usual class: inhibitors. hit rate 1.1% among 220,000. AID 1688; note: potency is the fitted concentration of half-maximal effect; % is set by controls: 0 for no effect and ±100 for the full control effect; nearly all actives have a fitted effect of over 60% in size
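PC12 cells with ecdysone-inducible HTT exon1 Q103-GFP, induced by 100 nM tebufenozide, given compounds in a concentration series. GFP aggregates (1–25 um, 6 SD above background) counted in lysates by laser-scanning cytometry, 488 nm excitation.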
IMPase inh – cell-permeable inhibitors of inositol monophosphatase (IMPase); P97697; CHO-M1 cells, IP1 accumulation, HTRF TR-FRET ratio; inhibition (IP1 accumulation), % at 46.1 µM; 120,000 tested, under 10 active; AID 901; active = well fitted curve in the direction sought with a large enough effect in the signal ratio, not every such curve was filed as active; inconclusive = small, poorly fitted or top-dose-only effect, or a change in a side signal; inactive = no such curve, though single readings can be large or run the other way; the % refers to the signal ratio;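 note: cells stimulated with carbachol in lithium chloride buffer; plate controls were DMSO basal wells for no effect and reference inhibitor wells for full effect; higher means more IMPase inhibition seen as more IP1 and lower FRET ratio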
Target sequence (P97697 whole entry, looked up): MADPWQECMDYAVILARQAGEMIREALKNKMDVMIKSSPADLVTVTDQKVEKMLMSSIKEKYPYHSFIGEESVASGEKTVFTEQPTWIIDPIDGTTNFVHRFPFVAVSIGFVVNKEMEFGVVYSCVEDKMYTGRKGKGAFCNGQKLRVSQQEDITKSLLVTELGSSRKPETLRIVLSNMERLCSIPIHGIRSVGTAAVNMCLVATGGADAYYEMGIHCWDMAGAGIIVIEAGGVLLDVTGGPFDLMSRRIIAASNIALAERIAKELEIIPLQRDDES
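Measured: the HTRF emission ratio (665/620 nm) plus the 620 nm donor channel, each fitted to the Hill equation to give AC50. Cells were CHO-M1 given compounds up to 46 uM and a 30 min carbachol stimulation at 37C.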
* hit, by the source's call; ? = inconclusive; nt = not tested or not shown; ! = a repeat was not active; [ ] = remark or other dose. Unless noted, calls come from the whole dose curve; as a rule, active = well fitted curve in the direction sought with a large enough effect; inconclusive = small, poorly fitted or top-dose-only effect, or another doubt; inactive = no such curve, though single readings can be large; an effect the other way counts as inactive or inconclusive.

SMILES	IMPase Li inh	PNC inhibitor	HTT ATP protect	NPSR antag	HttQ103 aggreg	IMPase inh
Cc1cccc(C(=O)CC(=O)c2cc(Cl)ccc2O)c1	23%[38.3 µM]	26	-45%	?	13µM*	-1
COC(=O)c1oc2ccc(OC)cc2c1N	-6%	-10	-94%[10 µM]	13%	2.8µM*	-9
CCOC(=O)c1ccc(Oc2nc(OC)nc(N(C)C)n2)cc1	7%	-93*	15%[10 µM]	1%	-11%	1
CCOc1ccc(S(=O)(=O)n2cnc3cc(C)c(C)cc32)cc1	13%	-23	1%[10 µM]	-1%[46.1 µM]	11µM*	1
COc1ccccc1N=Nc1nc(-c2ccccc2)c(-c2ccccc2)[nH]1	2%	-18	18%[1.9 µM]	13µM*	?	-1
COC(=O)NC(CC(C)=O)c1cccc(C(F)(F)F)c1 (stereo not drawn)	nt	nt	30%[10 µM]	nt	nt	nt
Cc1cccn2cc(CNC(=O)c3ccc(Br)o3)nc12	6%	nt	1%[10 µM]	-3%	18%[9.22 µM]	nt
S=C(Nc1ccccc1Cl)N(Cc1ccccc1)Cc1cccnc1	5%	nt	-26%	-29%	9%	nt
O=[N+]([O-])c1ccc(N=Nc2ccc(O)cc2O)cc1	19%[38.3 µM]	4	-147%	10µM*	1.3µM*	5
OCCOCCn1c2ccccc2c2ccccc21	-17%[38.3 µM]	-139*	13%[0.074 µM]	15%[46.1 µM]	5%	-6
COc1cccc2c1C(=O)c1c(O)c3c(c(O)c1C2=O)C[C@](O)(C(=O)CO)C[C@@H]3O[C@H]1C[C@H](N)[C@@H](O)[C@H](C)O1	nt	nt	-26%	nt	-3%	nt
Cc1nc2ncnn2c(N2CCCC(C(=O)Nc3ccc4c(c3)CCC4)C2)c1C (stereo not drawn)	6%[38.3 µM]	-11	-2%[10 µM]	-29%[46.1 µM]	10µM*	5
Cc1ccc2nc(Cl)c3nnnn3c2c1	2%	nt	-98%[10 µM]	3%	3.5µM*	nt
Cc1cccc(N(C(=O)Cn2nnc3ccccc32)C(C(=O)NC(C)(C)C)c2ccsc2)c1 (stereo not drawn)	-5%	-94*	8%[10 µM]	-23%[46.1 µM]	8%	10
COC(=O)N1CCCc2cc(C)ccc21	1%	nt	-7%	11%	10%	nt
Cc1cc(Nc2cccc(Cl)c2)nc(NCc2ccccc2)n1	4%	-94*	-17%[10 µM]	?	-31%	nt
Oc1cc(CN2COc3ccccc32)c(O)cc1CNC1CCCCC1	-5%	nt	7%[10 µM]	nt	nt	nt
O=C(Nc1cc(C(F)(F)F)ccc1-n1cncn1)c1ccc(Br)cc1	-4%[38.3 µM]	-27	-30%	-6%[46.1 µM]	0%	2
O=c1c(-c2ccc(Cl)cc2)nc2cnc(N3CCNCC3)nc2n1Cc1cccs1	17%	nt	24%	nt	nt	nt
Cc1cc(NC(=O)CCSc2ccc(Cl)cc2)no1	-2%	nt	-9%	0%	2%	nt
O=C(O)C1C2C=CC(O2)C1C(=O)NCc1ccc2c(c1)OCO2 (stereo not drawn)	-7%	-21	-19%[0.074 µM]	-4%[46.1 µM]	9%	11
CCNc1nc(Oc2ccc(C(=O)OC)cc2)nc(N(C)C)n1	11%	340	-24%[10 µM]	-9%[46.1 µM]	2%	?
CC(C)C(C(=O)Nc1ccc(S(N)(=O)=O)cc1)N1C(=O)c2ccccc2C1=O (stereo not drawn)	6%	nt	nt	3%	5%	nt
O=C(O)c1ccc(S(=O)(=O)NC2CCCc3ccccc32)cc1 (stereo not drawn)	-3%[38.3 µM]	?	-3%	-1%[46.1 µM]	21%	4
CN(CCOc1ccccc1)c1ccc(S(=O)(=O)N2CCCCC2)cn1	-2%[38.3 µM]	31	-33%	-29%[46.1 µM]	-32%	6
SMILES	IMPase Li inh	PNC inhibitor	HTT ATP protect	NPSR antag	HttQ103 aggreg	IMPase inh
C[C@@]12CCC(=O)C[C@@H]1CC(=O)[C@H]1[C@H]3CCC[C@]3(C)C(=O)C[C@@H]12 (tested in a mixture with another compound)	0%	nt	?	nt	nt	-4[20.6 µM]
COc1ccc(CN(C(=O)c2cnccn2)C(C(=O)NC(C)(C)C)c2cc(OC)c(OC)c(OC)c2)cc1 (stereo not drawn)	-1%	-95*	-6%[10 µM]	-4%[46.1 µM]	-1%	nt
COc1cc(C(=O)Nc2nc(-c3ccc(Cl)cc3)c(C)s2)ccc1OCC(=O)Nc1ccc(F)cc1	nt	19	-15%[10 µM]	4µM*	?	3
Cc1ccccc1NC(=S)NCCc1ccccc1	20%	?	-36%[0.074 µM]	-31%	11%	nt
CCOc1ccc2nc(SCC(=O)c3ccccc3)sc2c1	23%[38.3 µM]	?	-44%	-23%[46.1 µM]	-1%[9.22 µM]	6
COC(=O)c1sccc1N/N=C/c1cccc(OC)c1O	-5%	-116*	0%[10 µM]	33%	6%	nt
Cn1cc(CN(CCCN2CCOCC2)C(=S)Nc2cccc(Cl)c2)c2ccccc21	0%	20	-51%[10 µM]	-21%	?	0
COc1ccc(C(=O)c2ccccc2)c(O)c1	11%[38.3 µM]	-16	-34%[10 µM]	-23%[46.1 µM]	11µM*!	-2
C1CNCCN1	4%	nt	?	nt	nt	nt
Cc1cc(N/N=C/c2ccc([N+](=O)[O-])o2)nc2ccccc12	18%	nt	12%	-17%	?	nt
Cc1cccn2c(=O)c(C=Nc3ccc(Cl)cc3)c(NCCO)nc12	3%	-100*	27%[10 µM]	1%[46.1 µM]	-15%	-17
COc1ccc(CNC(=O)Cn2cc([N+](=O)[O-])nc2C)cc1	-6%[38.3 µM]	-86*	-20%	-9%[46.1 µM]	7%	4
COc1cc([N+](=O)[O-])cc(/C=N/NC(=O)C(C)Nc2cccc(C)c2)c1O (stereo not drawn)	-1%	?	25%[10 µM]	-16%[46.1 µM]	10µM*	1
COC(=O)CSc1nc2ccccc2n1CC(=O)N(C(C)C)C(C)C	nt	6	-10%	-5%[46.1 µM]	-3%	7
C[C@@](N)(C(=O)O)c1ccc(P(=O)(O)O)cc1	0%	nt	-6%	nt	nt	-1
CN(Cc1ccco1)c1ncncc1-c1ccc2c(c1)OCO2	23%	nt	10%	nt	nt	nt
CCOc1ccc(CN2CCN(Cc3nc4c(s3)CCCC4)CC2CCO)cc1 (stereo not drawn)	6%	nt	17%[10 µM]	-2%	5%[9.22 µM]	nt
Cc1ccc(C(=O)C[n+]2cc(-c3ccc(C)cc3)n3c2CCCCC3)cc1	26%[38.3 µM]	?	-76%	-2%[46.1 µM]	0.89µM*	12
O=C(NCc1cccnc1)C(=O)NCC1OCCN1S(=O)(=O)c1ccc(Cl)cc1 (stereo not drawn)	3%	-119*	nt	2%	6%	nt
COc1ccc(NC(=O)Cc2ccc(Cl)c(Cl)c2)cn1	-7%	nt	-35%	-5%	-14%	nt
CCOC(=O)c1c(C)nc(SCC(N)=O)c(C#N)c1-c1ccccc1	0%	-114*	nt	6%	5%	nt
Cc1sc2ncnc(N3CCN(CCOc4ccc(Cl)cc4)CC3)c2c1C	39%[38.3 µM]	47	-35%	-23%[46.1 µM]	2µM*	6
CC1=C(C(=O)OC2CCCC2)C(c2c(Cl)cccc2Cl)CC(=O)N1 (stereo not drawn)	nt	nt	nt	nt	nt	7
